# In the supplement of paper PMC8728848:
# This excerpt belongs to a sample that is enriched for the strongest signals.
# What was measured:
# Experiment in all cases: glycan array binding signal (z-score within array); higher = stronger binding
# Conditions in all cases: glycan notation: IUPAC condensed, linker removed
# Fuc(a1-2)Gal(b1-4)Glc = target: Fuc(a1-2)Gal(b1-4)Glc
# Method in brief: (§1)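 Glycan array data were curated from 3228 arrays in the Consortium for Functional Glycomics database and kept only where the protein sequence was available. Glycan names were converted to IUPAC-condensed notation, and columns mapping to the same glycan were averaged. The binding signal is a within-array Z-score, averaged across arrays of the same protein sequence at different concentrations or buffers and across linkers. Negative Z-scores can be read as non-binding.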
# [1] = target: Fuc(a1-2)Gal(b1-4)GlcNAc(b1-3)Gal(b1-4)GlcNAc
# Method in brief: as §1
# [2] = target: Fuc(a1-2)Gal6S(b1-4)GlcNAc
# Method in brief: as §1
# [3] = target: Fuc(a1-2)[GalNAc(a1-3)]Gal(b1-4)GlcNAc
# Method in brief: as §1
# [4] = target: Fuc(a1-2)[GalNAc(a1-3)]Gal(b1-4)[Fuc(a1-3)]GlcNAc
# Method in brief: as §1
# Gal(a1-3)Gal(b1-3)GlcNAc = target: Gal(a1-3)Gal(b1-3)GlcNAc
# Method in brief: as §1
# Gal(a1-3)GalNAc = target: Gal(a1-3)GalNAc
# Method in brief: as §1
# [5] = target: Gal(a1-4)Gal(b1-4)GlcNAc(b1-3)Gal(b1-4)Glc
# Method in brief: as §1
# Gal(a1-4)GlcNAc = target: Gal(a1-4)GlcNAc
# Method in brief: as §1
# [6] = target: Gal(b1-3)[Fuc(a1-4)]GlcNAc(b1-2)Man(a1-3)[Gal(b1-3)[Fuc(a1-4)]GlcNAc(b1-2)Man(a1-6)]Man(b1-4)GlcNAc(b1-4)[Fuc(a1-6)]GlcNAc
# Method in brief: as §1
# [7] = target: Gal(b1-3)[Neu5Ac(a2-6)]GalNAc
# Method in brief: as §1
# Gal(b1-4)Glc6S = target: Gal(b1-4)Glc6S
# Method in brief: as §1
# [8] = target: Gal(b1-4)GlcNAc(b1-3)GalNAc
# Method in brief: as §1
# [9] = target: Gal(b1-4)GlcNAc(b1-3)[Gal(b1-4)GlcNAc(b1-6)]Gal(b1-4)GlcNAc
# Method in brief: as §1
# Gal3S(b1-4)GlcNAc = target: Gal3S(b1-4)GlcNAc
# Method in brief: as §1
# [10] = target: Gal3S(b1-4)[Fuc(a1-3)]Glc6S
# Method in brief: as §1
# Gal4S6S(b1-4)GlcNAc = target: Gal4S6S(b1-4)GlcNAc
# Method in brief: as §1
# GalNAc(a1-3)GalNAc = target: GalNAc(a1-3)GalNAc
# Method in brief: as §1
# GlcA(b1-3)Gal = target: GlcA(b1-3)Gal
# Method in brief: as §1
# [11] = target: GlcNAc(a1-4)Gal(b1-4)GlcNAc(b1-3)Gal(b1-4)[Fuc(a1-3)]GlcNAc(b1-3)Gal(b1-4)[Fuc(a1-3)]GlcNAc
# Method in brief: as §1
# [12] = target: GlcNAc(b1-2)Man(a1-3)[GlcNAc(b1-2)Man(a1-6)]Man(b1-4)GlcNAc(b1-4)[Fuc(a1-6)]GlcNAc
# Method in brief: as §1
# GlcNAc3Prop(b1-4)GlcNAc = target: GlcNAc3Prop(b1-4)GlcNAc
# Method in brief: as §1
# Kdn(a2-3)Gal(b1-3)GlcNAc = target: Kdn(a2-3)Gal(b1-3)GlcNAc
# Method in brief: as §1
# [13] = target: Man(a1-2)Man(a1-2)Man(a1-3)Man
# Method in brief: as §1
# Man(a1-3)[Man(a1-6)]Man = target: Man(a1-3)[Man(a1-6)]Man
# Method in brief: as §1
# [14] = target: Man(a1-3)[Man(a1-6)]Man(b1-4)GlcNAc(b1-4)GlcNAc
# Method in brief: as §1
# Neu5Ac(a2-3)Gal = target: Neu5Ac(a2-3)Gal
# Method in brief: as §1
# [15] = target: Neu5Ac(a2-3)Gal(b1-3)GalNAc
# Method in brief: as §1
# [16] = target: Neu5Ac(a2-3)Gal(b1-3)[Neu5Ac(a2-3)Gal(b1-4)]GlcNAc
# Method in brief: as §1
# [17] = target: Neu5Ac(a2-3)Gal(b1-4)GlcNAc(b1-3)GalNAc
# Method in brief: as §1
# [18] = target: Neu5Ac(a2-3)Gal(b1-4)GlcNAc6S
# Method in brief: as §1
# [19] = target: Neu5Ac(a2-3)Gal(b1-4)[Fuc(a1-3)]GlcNAc
# Method in brief: as §1
# [20] = target: Neu5Ac(a2-3)Gal(b1-4)[Fuc(a1-3)]GlcNAc(b1-6)[Gal(b1-3)]GalNAc
# Method in brief: as §1
# [21] = target: Neu5Ac(a2-6)Gal(b1-4)GlcNAc(b1-3)Gal(b1-4)[Fuc(a1-3)]GlcNAc(b1-3)Gal(b1-4)[Fuc(a1-3)]GlcNAc
# Method in brief: as §1
binder,measurement,setting,value
"LERP (Drosophila melanogaster), B7Z0Q8 (protein) MRCSLQKDCAAPTQENFRQMRFPIVISLLLLLFCSGESVAADAANQLKFSTTECKLKEPIYGSTFDFSGLHSDLAHVVKSMNIGGDQFEFNICGNLSRTCNGESNVAACLKRQGKEYILGRQHELFYNNGNMFLKYKSGAKCDNGTADKPNYQLHVMFSCDYTLDAQPMHVTPYANEVCSFYISYRTPLACLSIPEGLQSNSCRVGDTKSNGTFDLMPLSDSNYHTSNRQGAFFVINVCKPVLYGENSMCPAGSSVCLFDSKATNPKERFINFGNVQTHPVVEKGQLLLRHESPTPCAKNSSANYTSVIYFSCDKFIRNAHPEFAGLGADSCTYQFNFATPLACNDLKPCTAFTSTNELLDLSSLSSKPARTLLKDGKNYTIAVCAHAGAPCQENGGACYEQNSTTISLGNSNSQLRFNQTGSLYLLYEDGAECSTATGMRRWSTKIEFVCANNATKDNGASTAGGSDSLKIIEDSNCQLLIQYQTPLACREPIRCKATTYVDHTNDGLGSSGDELIDLTPLISATDNYEARVELPASMEHLVPKTTKFFLNVCRPLVPKYQLGCAGGSAACMAKVTAAGAPEEERSMGFPLVSLTQRNRTFAELAYLKGDPCPTDNTSELSTHILFNCNMRAGRGQPVLRSVEDCAYRFEWETNVFCPPHECTFSADTCDLVHDELGRRFNFKSAPFTKDGKIEIDYNATKMSVNICGAHRKAMTDYSQALVNIFFTHESPNCGREGTMNVQIRLICSDQTESSSTISSDQQCNLLYVQRTPSICEFLSLGATQQNFESNGSTSSSTSSSSTSTTTSTTTQASPAGKPTKAATSTTTTTVGPDPAATPIGPTASVGTILGAILSVTFCVTCLGLLAFSPARRQRIRRLFRRSNSAVRYSRVQSNEEANLLLEPNGEFTESDDDMLL",glycan array binding signal (z-score),Fuc(a1-2)Gal(b1-4)Glc,-1.18
same,glycan array binding signal (z-score),[1],0.534
same,glycan array binding signal (z-score),[2],-0.168
same,glycan array binding signal (z-score),[3],0.43
same,glycan array binding signal (z-score),[4],1.65
same,glycan array binding signal (z-score),Gal(a1-3)Gal(b1-3)GlcNAc,-0.704
same,glycan array binding signal (z-score),Gal(a1-3)GalNAc,-0.56
same,glycan array binding signal (z-score),[5],2.8
same,glycan array binding signal (z-score),Gal(a1-4)GlcNAc,-0.583
same,glycan array binding signal (z-score),[6],5.88
same,glycan array binding signal (z-score),[7],-0.837
same,glycan array binding signal (z-score),Gal(b1-4)Glc6S,-0.389
same,glycan array binding signal (z-score),[8],0.146
same,glycan array binding signal (z-score),[9],-0.458
same,glycan array binding signal (z-score),Gal3S(b1-4)GlcNAc,-0.01
same,glycan array binding signal (z-score),[10],1.16
same,glycan array binding signal (z-score),Gal4S6S(b1-4)GlcNAc,0.955
same,glycan array binding signal (z-score),GalNAc(a1-3)GalNAc,-0.435
same,glycan array binding signal (z-score),GlcA(b1-3)Gal,-0.753
same,glycan array binding signal (z-score),[11],3.64
same,glycan array binding signal (z-score),[12],6.93
same,glycan array binding signal (z-score),GlcNAc3Prop(b1-4)GlcNAc,-0.064
same,glycan array binding signal (z-score),Kdn(a2-3)Gal(b1-3)GlcNAc,-0.084
same,glycan array binding signal (z-score),[13],5.38
same,glycan array binding signal (z-score),Man(a1-3)[Man(a1-6)]Man,-0.079
same,glycan array binding signal (z-score),[14],2.66
same,glycan array binding signal (z-score),Neu5Ac(a2-3)Gal,-0.653
same,glycan array binding signal (z-score),[15],0.949
same,glycan array binding signal (z-score),[16],-0.204
same,glycan array binding signal (z-score),[17],0.38
same,glycan array binding signal (z-score),[18],0.734
same,glycan array binding signal (z-score),[19],-1.2
same,glycan array binding signal (z-score),[20],2.71
same,glycan array binding signal (z-score),[21],-0.095
